In PubChem BioAssay (EPA / NIEHS):
Activity calls are given as the source filed them. The calls were made as follows: active = hit-call score of the fitted dose curve at least 0.9, where 1 is the maximum; inactive = score below 0.9.

What was measured:
Details in all cases: mRNA level, 48 h; actives raise or lower the signal
[1] = read-out: Peroxisomal acyl-coenzyme A oxidase 1 (ACOX1) gene, ACOX1 (gene 51); test: LTEA_HepaRG_ACOX1: Life Technologies and Expression Analysis (LTEA) Assay for Peroxisomal acyl-coenzyme A oxidase 1 (ACOX1) gene using HepaRG (AID 2283467)
Method in brief: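 Measured by qRT-PCR against three housekeeping genes: ACOX1 transcript change in human HepaRG cells after 48 h dosing. Concentrations ran up to 100 uM in half-log steps. Curves were fitted bidirectionally relative to 0.5% DMSO.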

[2] = read-out: Alkaline Phosphatase, Placental (ALPP) gene, ALPP (gene 250); test: LTEA_HepaRG_ALPP: Life Technologies and Expression Analysis (LTEA) Assay for Alkaline Phosphatase, Placental (ALPP) gene using HepaRG (AID 2283468)
Method in brief: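 Expression of ALPP was quantified by qRT-PCR against three housekeeping genes in human HepaRG cultures treated for 48 h with an eight-point concentration series up to 100 uM. Activity in either direction was fitted relative to 0.5% DMSO.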

[3] = read-out: Bcl-2 (BAD) gene, BAD (gene 572); test: LTEA_HepaRG_BAD: Life Technologies and Expression Analysis (LTEA) Assay for Bcl-2 (BAD) gene using HepaRG (AID 2283469)
Method in brief: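 BAD transcript change, measured by qRT-PCR against three housekeeping genes and fitted in both directions relative to 0.5% DMSO, after 48 h chemical treatment of human HepaRG liver cells at concentrations up to 100 uM.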

[4] = read-out: Bcl-2 (BAX) gene, BAX (gene 581); test: LTEA_HepaRG_BAX: Life Technologies and Expression Analysis (LTEA) Assay for Bcl-2 (BAX) gene using HepaRG (AID 2283470)
Method in brief: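 Differentiated HepaRG cells exposed 48 h in serum-free induction medium, eight half-log concentrations from 100 uM, in duplicate, 0.5% DMSO vehicle. BAX mRNA by TaqMan qRT-PCR, normalised to ACTB, GAPDH and POLR2A.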

[5] = read-out: adenosine kinase (ADK) gene, ADK (gene 132); test: LTEA_HepaRG_ADK: Life Technologies and Expression Analysis (LTEA) Assay for adenosine kinase (ADK) gene using HepaRG (AID 2283471)
Method in brief: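 Following 48 h exposure of HepaRG cells in 0.5% DMSO (top concentration 100 uM, duplicate wells), ADK mRNA induction or suppression was measured by qRT-PCR, normalised to ACTB/GAPDH/POLR2A, and fitted bidirectionally relative to vehicle.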

[6] = read-out: Alpha-fetoprotein (AFP) gene, AFP (gene 174); test: LTEA_HepaRG_AFP: Life Technologies and Expression Analysis (LTEA) Assay for Alpha-fetoprotein (AFP) gene using HepaRG (AID 2283472)
Method in brief: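 Differentiated human HepaRG cells exposed 48 h in serum-free induction medium, 8-point half-log series from 100 uM in 0.5% DMSO, duplicate. AFP mRNA by qRT-PCR, normalized to ACTB, GAPDH, POLR2A; bidirectional fit vs DMSO.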

[7] = read-out: BCL2L11 (gene 10018); test: LTEA_HepaRG_BCL2L11: Life Technologies and Expression Analysis (LTEA) Assay for Bcl-2 (BCL2L11) gene using HepaRG (AID 2283473)
Method in brief: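 Cells were plated, cultured 48 h, switched to serum-free induction medium, then dosed in duplicate for 48 h at eight half-log concentrations up to 100 uM. Lysates underwent RNA isolation and TaqMan qRT-PCR; gain or loss versus DMSO was fitted.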

[8] = read-out: Apolipoprotein A-V (APOA5) gene, APOA5 (gene 116519); test: LTEA_HepaRG_APOA5: Life Technologies and Expression Analysis (LTEA) Assay for Apolipoprotein A-V (APOA5) gene using HepaRG (AID 2283474)
Method in brief: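 Human liver HepaRG cells are treated 48 h with test chemicals (100 uM top, half-log dilutions, 0.5% DMSO). APOA5 mRNA induction or loss is measured by qRT-PCR relative to vehicle.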

[9] = read-out: Apoptosis regulator Bcl-2 (Homo sapiens) (UniProt P10415); test: LTEA_HepaRG_BCL2: Life Technologies and Expression Analysis (LTEA) Assay for Bcl-2 gene using HepaRG (AID 2283475)
Method in brief: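 Differentiated human HepaRG cells in serum-free induction medium exposed 48 h, in duplicate, to 8-point half-log series from 100 uM in 0.5% DMSO. BCL2 mRNA by qRT-PCR (TaqMan/Fluidigm), normalized to ACTB, GAPDH, POLR2A; bidirectional fit against DMSO.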

[10] = read-out: Bcl-2 (BID) gene, BID (gene 637); test: LTEA_HepaRG_BID: Life Technologies and Expression Analysis (LTEA) Assay for Bcl-2 (BID) gene using HepaRG (AID 2283476)
Method in brief: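 Gene expression by qRT-PCR in HepaRG cells after 48 h exposure, duplicate wells, eight half-log concentrations topping at 100 uM in 0.5% DMSO. Normalized to ACTB, GAPDH, POLR2A; bidirectional fitting relative to DMSO.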

[11] = read-out: Caspase-3 (Homo sapiens) (UniProt P42574); test: LTEA_HepaRG_CASP3: Life Technologies and Expression Analysis (LTEA) Assay for cysteine-aspartic acid protease (CASP3) using HepaRG (AID 2283477)
Method in brief: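 In HepaRG liver cells dosed for 48 h at up to 100 uM (eight-point, duplicate), CASP3 expression changes are scored by qRT-PCR. Activity is fitted in both directions with 0.5% DMSO as baseline.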

[12] = read-out: Cytochrome P450 (CYP24A1), CYP24A1 (gene 1591); test: LTEA_HepaRG_CYP24A1: Life Technologies and Expression Analysis (LTEA) Assay for Cytochrome P450 (CYP24A1) using HepaRG (AID 2283478)
Method in brief: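 Human liver HepaRG cultures receive each chemical for 48 h across an eight-point half-log series topping at 100 uM in 0.5% DMSO. Induction or suppression of CYP24A1 mRNA is scored relative to vehicle after housekeeping-gene normalization.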

[13] = read-out: Cytochrome P450 (CYP1A2), CYP1A2 (gene 1544); test: LTEA_HepaRG_CYP1A2: Life Technologies and Expression Analysis (LTEA) Assay for Cytochrome P450 (CYP1A2) using HepaRG (AID 2283479)
Method in brief: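 Assesses CYP1A2 mRNA in human HepaRG liver cells after 48 h chemical exposure at up to 100 uM. Values come from qRT-PCR with bidirectional curve fitting relative to DMSO.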

[14] = read-out: cysteine-aspartic acid protease (CASP8), CASP8 (gene 841); test: LTEA_HepaRG_CASP8: Life Technologies and Expression Analysis (LTEA) Assay for cysteine-aspartic acid protease (CASP8) using HepaRG (AID 2283480)
Method in brief: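 HepaRG, 48 h exposure, duplicate wells; 8 conc, half-log from 100 uM, 0.5% DMSO. Serum-free induction medium. CASP8 mRNA by TaqMan qRT-PCR, norm. ACTB/GAPDH/POLR2A; gain/loss fitted vs DMSO.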

[15] = read-out: Cytochrome P450 (CYP2B6), CYP2B6 (gene 1555); test: LTEA_HepaRG_CYP2B6: Life Technologies and Expression Analysis (LTEA) Assay for Cytochrome P450 (CYP2B6) using HepaRG (AID 2283481)
Method in brief: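 Using 48 h treatment of HepaRG cells in serum-free induction medium, concentrations spanned half-log steps from 100 uM in 0.5% DMSO vehicle. CYP2B6 mRNA induction or loss is scored by qRT-PCR against DMSO.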

[16] = read-out: Cytochrome P450 2C19 (Homo sapiens) (UniProt P33261); test: LTEA_HepaRG_CYP2C19: Life Technologies and Expression Analysis (LTEA) Assay for CYP2C19 using HepaRG (AID 2283482)
Method in brief: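 Human HepaRG liver cells received test chemicals for 48 h (highest 100 uM, half-log dilutions in 0.5% DMSO). CYP2C19 mRNA induction or loss is read by multiplexed qRT-PCR and fitted in both directions versus vehicle.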

[17] = read-out: CYP2C8 (gene 1558); test: LTEA_HepaRG_CYP2C8: Life Technologies and Expression Analysis (LTEA) Assay for CYP2C8 using HepaRG (AID 2283483)
Method in brief: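 CYP2C8 mRNA induction or loss, by qRT-PCR normalized to ACTB/GAPDH/POLR2A, is read in HepaRG cells after 48 h treatment. Concentrations run from 100 uM down in half-log dilutions, with 0.5% DMSO as vehicle and baseline.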

[18] = read-out: CYP2C9 (gene 1559); test: LTEA_HepaRG_CYP2C9: Life Technologies and Expression Analysis (LTEA) Assay for CYP2C9 using HepaRG (AID 2283484)
Method in brief: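 Cells plated 48 h, switched to serum-free induction medium, then treated in duplicate for 48 h at eight concentrations (max 100 uM, 0.5% DMSO). RNA then analysed by qRT-PCR for CYP2C9; curves fitted in both directions relative to DMSO.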

[19] = read-out: CYP2E1 (gene 1571); test: LTEA_HepaRG_CYP2E1: Life Technologies and Expression Analysis (LTEA) Assay for CYP2E1 using HepaRG (AID 2283485)
Method in brief: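 HepaRG cells, plated 48 h, then exposed 48 h in serum-free induction medium to eight half-log concentrations from 100 uM in 0.5% DMSO, duplicate. CYP2E1 mRNA by qRT-PCR, normalized to ACTB/GAPDH/POLR2A; bidirectional fit versus DMSO.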

[20] = read-out: CYP4A11 (gene 1579); test: LTEA_HepaRG_CYP4A11: Life Technologies and Expression Analysis (LTEA) Assay for CYP4A11 using HepaRG (AID 2283486)
Method in brief: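 Readout is CYP4A11 mRNA induction or suppression (qRT-PCR, ACTB/GAPDH/POLR2A normalization) in human HepaRG cells after 48 h chemical treatment, concentrations to 100 uM in 0.5% DMSO, fitted bidirectionally against vehicle.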

Measured: AC50

Sequence of Cytochrome P450 2C19 (Homo sapiens) (P33261 whole entry, looked up): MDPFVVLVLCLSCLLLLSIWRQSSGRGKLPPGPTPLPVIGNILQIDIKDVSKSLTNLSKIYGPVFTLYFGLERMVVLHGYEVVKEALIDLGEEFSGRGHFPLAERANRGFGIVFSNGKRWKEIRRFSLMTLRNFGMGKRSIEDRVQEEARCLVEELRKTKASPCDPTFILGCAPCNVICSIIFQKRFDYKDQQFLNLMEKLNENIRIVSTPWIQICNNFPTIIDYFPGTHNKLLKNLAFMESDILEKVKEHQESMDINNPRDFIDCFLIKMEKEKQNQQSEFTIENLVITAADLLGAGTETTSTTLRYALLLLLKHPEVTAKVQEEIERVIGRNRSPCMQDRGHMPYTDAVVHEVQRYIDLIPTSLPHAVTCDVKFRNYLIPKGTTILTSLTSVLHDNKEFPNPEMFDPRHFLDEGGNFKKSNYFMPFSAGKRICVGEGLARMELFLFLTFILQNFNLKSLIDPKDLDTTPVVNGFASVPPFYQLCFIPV
Sequence of Caspase-3 (Homo sapiens) (P42574 whole entry, looked up): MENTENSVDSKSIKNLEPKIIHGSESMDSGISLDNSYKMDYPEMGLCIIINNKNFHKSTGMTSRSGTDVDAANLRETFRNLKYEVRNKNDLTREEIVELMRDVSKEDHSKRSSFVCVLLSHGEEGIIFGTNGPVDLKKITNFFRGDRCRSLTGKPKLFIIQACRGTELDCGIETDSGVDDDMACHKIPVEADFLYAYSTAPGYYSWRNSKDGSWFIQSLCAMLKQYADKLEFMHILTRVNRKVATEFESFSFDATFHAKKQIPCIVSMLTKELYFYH
Sequence of Apoptosis regulator Bcl-2 (Homo sapiens) (P10415 whole entry, looked up): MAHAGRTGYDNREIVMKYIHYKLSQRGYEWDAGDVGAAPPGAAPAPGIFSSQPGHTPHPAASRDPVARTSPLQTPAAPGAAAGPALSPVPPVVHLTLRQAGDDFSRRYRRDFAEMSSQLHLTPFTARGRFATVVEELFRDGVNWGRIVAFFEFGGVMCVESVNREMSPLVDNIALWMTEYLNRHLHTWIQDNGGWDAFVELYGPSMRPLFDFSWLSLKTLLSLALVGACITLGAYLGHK

N#CCCCCC#N
active: [15] 50 µM
inactive: all other assays above

O=[N+]([O-])c1ccc(Cl)cc1
inactive: all assays above
